Laboratory results: PubChem BioAssay (NCI)
About 83,000 compounds went through this panel and 20% of them were active in at least one assay; those are over-represented in the sample as a whole.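 For each line, cells grew in 96-well plates with the test compound present at a single concentration for 48 hours.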 The source made the active and inactive calls. Rule for the calls: active = growth percent below 10; inactive = the rest.

Key:
Assay in all cases: NCI-60 one-dose screen, 48 h (100 = growth as untreated, 0 = no growth, -100 = all killed)
Settings in all cases: 10 µM unless noted
SR leukemia = tested on: SR leukemia
RPMI-8226 leukemia = tested on: RPMI-8226 leukemia
OVCAR-8 ovarian = tested on: OVCAR-8 ovarian
OVCAR-5 ovarian = tested on: OVCAR-5 ovarian
OVCAR-4 ovarian = tested on: OVCAR-4 ovarian
SK-OV-3 ovarian = tested on: SK-OV-3 ovarian
IGROV1 ovarian = tested on: IGROV1 ovarian
OVCAR-3 ovarian = tested on: OVCAR-3 ovarian
HS 578T breast = tested on: HS 578T breast
NCI/ADR-RES ovarian = tested on: NCI/ADR-RES ovarian
T-47D breast = tested on: T-47D breast
BT-549 breast = tested on: BT-549 breast
MDA-MB-435 melanoma = tested on: MDA-MB-435 melanoma
SW-620 colon = tested on: SW-620 colon
MCF7 breast = tested on: MCF7 breast
HCT-116 colon = tested on: HCT-116 colon
HCC-2998 colon = tested on: HCC-2998 colon
KM12 colon = tested on: KM12 colon

Measured: growth

COc1ccc(C2CC(c3ccc(Nc4nc(Nc5ccc(F)cc5)nc(Nc5ccc(F)cc5)n4)cc3)=NN2C(C)=O)cc1 (centres undefined)
inactive: SR leukemia 16.4% | OVCAR-8 ovarian 90.3% | OVCAR-5 ovarian 87.6% | OVCAR-4 ovarian 98.1% | SK-OV-3 ovarian 131% | IGROV1 ovarian 101% | OVCAR-3 ovarian 97.9% | HS 578T breast 111% | NCI/ADR-RES ovarian 80.5% | T-47D breast 69.8% | BT-549 breast 96.2% | MDA-MB-435 melanoma 92.1% | SW-620 colon 101% | MCF7 breast 98.9% | HCT-116 colon 93.5% | HCC-2998 colon 37.6% | KM12 colon 95.3%
active: RPMI-8226 leukemia 7.18%

Cc1ccc(N=Nc2c(N)nn(-c3ccccc3)c2N)cc1
active: SR leukemia -16.6% | RPMI-8226 leukemia -1.12% | OVCAR-3 ovarian 0.588% | NCI/ADR-RES ovarian -5.12% | BT-549 breast -3.98% | MDA-MB-435 melanoma -52.1% | MCF7 breast 7.61%
inactive: OVCAR-8 ovarian 41.6% | OVCAR-5 ovarian 55.3% | OVCAR-4 ovarian 75% | SK-OV-3 ovarian 37.2% | IGROV1 ovarian 48.3% | HS 578T breast 36.1% | T-47D breast 21.5% | SW-620 colon 23.2% | HCT-116 colon 15.6% | HCC-2998 colon 46.1% | KM12 colon 27.6%

CCOC(=O)C1=C(c2ccccc2)N=c2s/c(=C/c3ccc(Br)cc3)c(=O)n2C1c1ccc(O)cc1 (centres undefined)
inactive: SR leukemia 54.8% | RPMI-8226 leukemia 74.1% | OVCAR-8 ovarian 89.2% | OVCAR-5 ovarian 105% | OVCAR-4 ovarian 75.1% | SK-OV-3 ovarian 104% | IGROV1 ovarian 93.1% | OVCAR-3 ovarian 86.1% | HS 578T breast 84.4% | NCI/ADR-RES ovarian 99.5% | T-47D breast 69.7% | BT-549 breast 95.3% | MDA-MB-435 melanoma 96% | SW-620 colon 94.6% | MCF7 breast 77.1% | HCT-116 colon 82.3% | HCC-2998 colon 105% | KM12 colon 84.4%

CCOC(=O)c1c(C)c2c(n1C)CSc1cc(S(=O)(=O)c3ccccc3)c(=O)[nH]c1-2
inactive: SR leukemia 45% [100 µM] | RPMI-8226 leukemia 28.9% [100 µM] | OVCAR-8 ovarian 34.4% [100 µM] | OVCAR-5 ovarian 62.4% [100 µM] | OVCAR-4 ovarian 26.4% [100 µM] | SK-OV-3 ovarian 26.8% [100 µM] | IGROV1 ovarian 30.6% [100 µM] | OVCAR-3 ovarian 18.5% [100 µM] | HS 578T breast 53.6% [100 µM] | NCI/ADR-RES ovarian 18.6% [100 µM] | T-47D breast 12.3% [100 µM] | MDA-MB-435 melanoma 19.3% [100 µM] | SW-620 colon 35.9% [100 µM] | MCF7 breast 13.8% [100 µM] | HCT-116 colon 11% [100 µM] | HCC-2998 colon 20.3% [100 µM] | KM12 colon 16.5% [100 µM]
active: BT-549 breast 3.95% [100 µM]

COc1ccc(-c2oc(=O)ccc2-c2cc(OC)c(OC)c(OC)c2)cc1O
active: SR leukemia 8.87% | OVCAR-3 ovarian -59.3% | HS 578T breast -7.79% | MDA-MB-435 melanoma -64.9% | HCT-116 colon -30.2%
inactive: RPMI-8226 leukemia 14.6% | OVCAR-8 ovarian 23.1% | OVCAR-5 ovarian 35.7% | OVCAR-4 ovarian 47.6% | SK-OV-3 ovarian 28.3% | IGROV1 ovarian 29.8% | NCI/ADR-RES ovarian 29.1% | T-47D breast 44.7% | BT-549 breast 24.7% | SW-620 colon 14.8% | MCF7 breast 10.6% | HCC-2998 colon 211% | KM12 colon 22.6%

CCCC(O)Cn1ncc(C(=O)OCC)c1NC(=O)NCc1cccc(F)c1 (centres undefined)
inactive: SR leukemia 80.1% | RPMI-8226 leukemia 75.2% | OVCAR-8 ovarian 94.8% | OVCAR-5 ovarian 100% | OVCAR-4 ovarian 87.2% | SK-OV-3 ovarian 100% | IGROV1 ovarian 97.2% | OVCAR-3 ovarian 99.7% | HS 578T breast 110% | NCI/ADR-RES ovarian 95.5% | T-47D breast 88.2% | BT-549 breast 78.5% | MDA-MB-435 melanoma 101% | SW-620 colon 107% | MCF7 breast 91.8% | HCT-116 colon 71.6% | HCC-2998 colon 90.6% | KM12 colon 105%

C=CCN=C(N)SCCCCCCSC(N)=NCC=C
inactive: SR leukemia 93.7% | RPMI-8226 leukemia 94% | OVCAR-8 ovarian 94.6% | OVCAR-5 ovarian 97.5% | OVCAR-4 ovarian 109% | SK-OV-3 ovarian 70.4% | IGROV1 ovarian 103% | OVCAR-3 ovarian 95.9% | HS 578T breast 92.2% | NCI/ADR-RES ovarian 104% | T-47D breast 55.9% | BT-549 breast 84.9% | MDA-MB-435 melanoma 99.3% | SW-620 colon 94.7% | MCF7 breast 90.9% | HCT-116 colon 75.5% | HCC-2998 colon 93.1% | KM12 colon 97.5%

COCCCOc1cc(C[C@@H](C[C@H](N)[C@@H](O)C[C@H](C(=O)NCC(C)(C)C(N)=O)C(C)C)C(C)C)ccc1OC
inactive: SR leukemia 103% | RPMI-8226 leukemia 111% | OVCAR-8 ovarian 105% | OVCAR-5 ovarian 110% | OVCAR-4 ovarian 101% | SK-OV-3 ovarian 113% | IGROV1 ovarian 111% | OVCAR-3 ovarian 116% | HS 578T breast 71.3% | NCI/ADR-RES ovarian 103% | T-47D breast 107% | BT-549 breast 110% | MDA-MB-435 melanoma 98.9% | SW-620 colon 105% | MCF7 breast 95.1% | HCT-116 colon 101% | HCC-2998 colon 102% | KM12 colon 109%
